According to the supplement of paper PMC10849652:
Targets with a hit are over-represented here; the source holds about 8,800 in all. About 0.5% of all pairs of compound and target were hits.

Legend:
Test in all cases: log2 fold change, soluble protein after heating vs DMSO (PISA); higher = thermal stabilisation; K562 lysate, 10 uM; active = over 0.2 and 3.5 SD of the protein, either way, in both replicates (recomputed)
[1] = compound: C#Cc1cccc(Nc2ncnc3cc(OCCOC)c(OCCOC)cc23)c1 [erlotinib]
Method in brief: (§1)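 Log-two fold change in thermal stability relative to solvent controls is reported from duplicates. For each sample, crude K562 extract from dounce-homogenised pellets in PBS pH 7.4 with 1 mM MgCl2, at 1 mg/mL protein, was treated with 10 μM compound for 30 min. Aliquots heated for 3 min across 48°C-58°C were pooled, brought to 0.5% NP-40 at 4°C and cleared at 21,000xg for 90 min. The supernatant was quantified by TMTpro 16plex LC-MS/MS with channel sums equalised.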

[2] = compound: C/C(=N\NC(=O)C1=CC(=CC=C1)S(=O)(=O)N2CCOCC2)/C3=C(C=CC(=C3)Cl)O
Method in brief: as §1

[3] = compound: C1=CC(=CC=C1C2=NC3=C(N2)C=C(C=C3)C(=O)N)OC4=CC=C(C=C4)Cl
Method in brief: as §1

[4] = compound: C1=CC2=C(C=CC(=C2)/C=C\3/C(=O)NC(=NCC4=CC=CS4)S3)N=C1
Method in brief: as §1

[5] = compound: C1=CC2=NC=CN=C2C=C1/C=C/3\C(=O)NC(=O)S3
Method in brief: as §1

[6] = compound: C1=CC=C(C=C1)C2=NC(=C(N2)C3=CC=NC=C3)C4=CC(=C(C=C4)Cl)O
Method in brief: as §1

[7] = compound: C1=CC=C2C(=C1)C3=NNC4=CC=CC(=C43)C2=O
Method in brief: as §1

[8] = compound: C1CCN(C1)C(=O)NC2=CC=CC(=C2)NC3=NC=C(C(=N3)NCCC4=CN=CN4)Br
Method in brief: as §1

[9] = compound: C1CN(CCC1(CC2=CC=C(C=C2)Cl)N)C3=NC=NC4=C3C=CN4
Method in brief: as §1

[10] = compound: C1COCCN1CCN2C3=CC=CC=C3N=C2NC(=O)C4=CC(=CC=C4)[N+](=O)[O-] [IRAK-1-4 Inhibitor I]
Method in brief: as §1

Measured: log2 fold change

EIF2B5 (UniProt Q13144)
inactive: [1] 0.015 | [2] -0.052 | [3] -0.017 | [4] 0.011 | [5] 0.03 | [6] -0.011 | [7] -0.054 | [8] 0.006 | [9] 0.007 | [10] 0.027

FBRSL1, A0A3B3IRR3
inactive: [1] -0.014 | [2] -0.021 | [3] 0.042 | [4] -0.03 | [5] 0 | [6] -0.028 | [7] -0.199 | [8] 0.043 | [9] -0.015 | [10] -0.024

EXOC4 (UniProt Q96A65)
inactive: [1] 0.031 | [2] 0.034 | [3] -0.065 | [4] 0.031 | [5] 0.012 | [6] -0.015 | [7] -0.026 | [8] -0.011 | [9] 0.011 | [10] -0.009

FLT4 (UniProt P35916)
inactive: [1] 0.047 | [2] 0.036 | [3] 0.038 | [4] 0.039 | [5] 0.075 | [6] 0.046 | [7] 0.044 | [8] -0.097 | [9] 0.087 | [10] -0.029

EBP (UniProt Q15125)
Sequence of UniProt Q15125 (Q15125 whole entry, looked up): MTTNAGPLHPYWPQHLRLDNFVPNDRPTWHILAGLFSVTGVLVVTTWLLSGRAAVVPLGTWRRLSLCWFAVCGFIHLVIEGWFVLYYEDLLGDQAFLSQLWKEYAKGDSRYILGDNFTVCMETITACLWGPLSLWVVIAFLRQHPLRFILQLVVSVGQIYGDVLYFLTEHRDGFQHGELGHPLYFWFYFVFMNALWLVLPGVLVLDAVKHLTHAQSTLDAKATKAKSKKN
inactive: [1] 0.055 | [2] 0.015 | [3] -0.073 | [4] -0.068 | [5] 0.01 | [6] -0.03 | [7] -0.128 | [8] 0.008 | [9] 0.047 | [10] 0.086

GCLM (UniProt P48507)
Sequence of UniProt P48507 (P48507 whole entry, looked up): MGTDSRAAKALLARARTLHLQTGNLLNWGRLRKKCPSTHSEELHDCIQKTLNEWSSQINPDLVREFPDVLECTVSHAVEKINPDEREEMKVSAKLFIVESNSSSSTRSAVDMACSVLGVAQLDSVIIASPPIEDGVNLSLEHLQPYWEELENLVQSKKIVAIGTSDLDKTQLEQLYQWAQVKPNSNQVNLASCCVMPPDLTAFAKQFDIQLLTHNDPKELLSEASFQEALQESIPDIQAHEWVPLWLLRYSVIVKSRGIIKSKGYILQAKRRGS
inactive: [1] -0.012 | [2] 0.021 | [3] 0.006 | [4] 0.007 | [5] 0.023 | [6] -0.001 | [7] -0.034 | [8] 0.014 | [9] 0.039 | [10] 0.016

FREM2 (UniProt Q5SZK8)
inactive: [1] 0.015 | [2] -0.095 | [3] -0.109 | [4] -0.065 | [5] 0.047 | [6] 0.008 | [7] -0.051 | [8] -0.02 | [9] -0.021 | [10] 0.009

EP300 (UniProt Q09472)
inactive: [1] 0.017 | [2] 0.011 | [3] -0.024 | [4] -0.017 | [5] 0.078 | [6] -0.015 | [7] -0.019 | [8] -0.033 | [9] 0 | [10] -0.006

FDFT1 (UniProt P37268)
Sequence of UniProt P37268 (P37268 whole entry, looked up): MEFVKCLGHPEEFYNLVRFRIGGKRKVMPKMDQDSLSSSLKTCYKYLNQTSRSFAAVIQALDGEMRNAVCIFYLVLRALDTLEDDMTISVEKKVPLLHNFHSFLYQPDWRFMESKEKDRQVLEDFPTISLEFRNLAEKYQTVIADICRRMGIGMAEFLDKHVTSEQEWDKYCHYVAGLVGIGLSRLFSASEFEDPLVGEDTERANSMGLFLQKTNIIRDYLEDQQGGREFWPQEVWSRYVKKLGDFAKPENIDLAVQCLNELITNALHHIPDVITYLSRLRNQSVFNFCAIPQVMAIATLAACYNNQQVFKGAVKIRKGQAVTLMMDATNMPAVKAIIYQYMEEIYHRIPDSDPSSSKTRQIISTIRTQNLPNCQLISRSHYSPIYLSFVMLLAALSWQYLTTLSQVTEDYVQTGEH
inactive: [1] -0.002 | [2] -0.072 | [3] -0.038 | [4] 0.176 | [5] 0.001 | [6] 0.211 | [7] 0.115 | [8] 0.005 | [9] 0.024 | [10] -0.014

G6PD isoform 2 (UniProt P11413)
inactive: [1] 0.034 | [2] 0.05 | [3] 0.024 | [4] 0.016 | [5] 0.018 | [6] -0.001 | [7] -0.002 | [8] 0.006 | [9] 0.011 | [10] 0.001

ELF2 (UniProt Q15723)
inactive: [1] 0.023 | [2] -0.136 | [3] 0.059 | [4] -0.068 | [5] 0.07 | [6] -0.036 | [7] -0.056 | [8] 0.009 | [9] -0.022 | [10] -0.01

FBXO22 (UniProt Q8NEZ5)
Sequence of UniProt Q8NEZ5 (Q8NEZ5 whole entry, looked up): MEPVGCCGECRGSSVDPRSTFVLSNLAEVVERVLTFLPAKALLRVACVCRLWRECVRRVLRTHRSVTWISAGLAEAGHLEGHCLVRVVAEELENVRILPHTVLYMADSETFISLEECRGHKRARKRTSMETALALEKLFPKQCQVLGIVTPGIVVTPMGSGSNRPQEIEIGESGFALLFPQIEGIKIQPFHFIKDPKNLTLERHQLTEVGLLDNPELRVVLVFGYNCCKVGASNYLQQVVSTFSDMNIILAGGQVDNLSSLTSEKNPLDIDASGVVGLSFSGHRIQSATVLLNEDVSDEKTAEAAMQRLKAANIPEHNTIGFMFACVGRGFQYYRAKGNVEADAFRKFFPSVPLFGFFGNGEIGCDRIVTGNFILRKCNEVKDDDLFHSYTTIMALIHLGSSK
inactive: [1] 0.042 | [2] -0.022 | [3] 0.048 | [4] 0.016 | [5] 0.02 | [6] -0.002 | [7] -0.01 | [8] 0.029 | [9] 0.049 | [10] 0.007

ELAVL1 isoform 2 (UniProt Q15717)
inactive: [1] 0.047 | [2] 0.008 | [3] 0.019 | [4] 0.025 | [5] -0.017 | [6] 0.001 | [7] -0.069 | [8] -0.027 | [9] 0.036 | [10] -0.051

ESPL1 (UniProt Q14674)
inactive: [1] 0.147 | [2] 0.019 | [3] 0.074 | [4] -0.086 | [5] 0.009 | [6] -0.011 | [7] 0.054 | [8] -0.025 | [9] 0.006 | [10] -0.028

FUBP3 (UniProt Q96I24)
inactive: [1] -0.023 | [2] 0.003 | [3] 0.04 | [4] 0.007 | [5] -0.009 | [6] -0.141 | [7] -0.033 | [8] -0.038 | [9] 0.003 | [10] 0.023

FXR1 (UniProt P51114)
inactive: [1] 0.041 | [2] 0.012 | [3] -0.039 | [4] -0.011 | [5] -0.024 | [6] 0.002 | [7] -0.082 | [8] -0.015 | [9] -0.008 | [10] -0.057

EED, A0A5F9ZI63
inactive: [1] 0.019 | [2] 0.042 | [3] -0.033 | [4] 0.017 | [5] -0.019 | [6] -0.012 | [7] 0.003 | [8] 0.003 | [9] 0.023 | [10] 0.021

GAPVD1 isoform 6 (UniProt Q14C86)
Sequence of UniProt Q14C86 (Q14C86 whole entry, looked up): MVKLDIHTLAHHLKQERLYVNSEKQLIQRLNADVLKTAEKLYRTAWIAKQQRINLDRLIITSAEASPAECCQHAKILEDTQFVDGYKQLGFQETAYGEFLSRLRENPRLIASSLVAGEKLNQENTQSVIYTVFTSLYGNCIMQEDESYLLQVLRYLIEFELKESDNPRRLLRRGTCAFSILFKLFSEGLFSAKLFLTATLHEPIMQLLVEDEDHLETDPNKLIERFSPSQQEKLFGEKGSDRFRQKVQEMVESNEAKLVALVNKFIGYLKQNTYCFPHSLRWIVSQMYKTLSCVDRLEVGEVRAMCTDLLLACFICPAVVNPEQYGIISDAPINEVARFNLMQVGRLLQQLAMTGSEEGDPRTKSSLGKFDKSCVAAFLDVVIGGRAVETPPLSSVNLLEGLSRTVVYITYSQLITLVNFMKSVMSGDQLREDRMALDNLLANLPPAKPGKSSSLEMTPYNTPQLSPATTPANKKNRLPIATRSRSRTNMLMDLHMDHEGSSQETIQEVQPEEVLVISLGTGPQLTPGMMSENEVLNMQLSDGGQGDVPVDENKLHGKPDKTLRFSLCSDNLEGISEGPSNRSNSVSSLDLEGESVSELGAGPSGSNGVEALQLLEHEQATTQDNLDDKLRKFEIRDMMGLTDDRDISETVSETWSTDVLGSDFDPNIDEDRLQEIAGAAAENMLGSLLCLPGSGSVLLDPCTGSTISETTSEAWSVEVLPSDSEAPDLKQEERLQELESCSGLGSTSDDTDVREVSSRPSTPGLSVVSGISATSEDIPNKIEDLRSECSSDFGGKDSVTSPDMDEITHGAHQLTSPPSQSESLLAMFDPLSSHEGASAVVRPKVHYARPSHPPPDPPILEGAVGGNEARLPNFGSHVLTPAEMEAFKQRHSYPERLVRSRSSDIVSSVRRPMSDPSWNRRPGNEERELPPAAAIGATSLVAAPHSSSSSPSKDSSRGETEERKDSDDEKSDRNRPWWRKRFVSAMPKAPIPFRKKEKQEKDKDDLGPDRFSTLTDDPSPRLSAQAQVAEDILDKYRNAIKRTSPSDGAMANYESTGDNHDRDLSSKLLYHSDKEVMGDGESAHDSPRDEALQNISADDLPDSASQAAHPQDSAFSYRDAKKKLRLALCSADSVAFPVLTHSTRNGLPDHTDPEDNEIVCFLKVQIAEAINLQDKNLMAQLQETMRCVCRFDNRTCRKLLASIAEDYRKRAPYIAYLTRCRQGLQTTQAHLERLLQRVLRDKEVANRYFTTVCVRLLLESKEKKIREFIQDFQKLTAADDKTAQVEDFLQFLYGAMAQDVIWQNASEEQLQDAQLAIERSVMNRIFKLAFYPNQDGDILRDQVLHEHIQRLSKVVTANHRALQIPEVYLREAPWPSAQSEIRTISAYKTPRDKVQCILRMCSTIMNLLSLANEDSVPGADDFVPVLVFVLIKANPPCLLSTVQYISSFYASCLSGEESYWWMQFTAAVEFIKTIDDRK
inactive: [1] 0.01 | [2] 0 | [3] -0.051 | [4] 0.01 | [5] 0.019 | [6] 0 | [7] -0.013 | [8] 0.007 | [9] -0.025 | [10] -0.015

EHD2 (UniProt Q9NZN4)
inactive: [1] 0.048 | [2] -0.167 | [3] -0.043 | [4] -0.063 | [5] 0.012 | [6] -0.002 | [7] -0.071 | [8] -0.004 | [9] 0.012 | [10] 0.01

EPN2 (UniProt O95208)
Sequence of UniProt O95208 (O95208 whole entry, looked up): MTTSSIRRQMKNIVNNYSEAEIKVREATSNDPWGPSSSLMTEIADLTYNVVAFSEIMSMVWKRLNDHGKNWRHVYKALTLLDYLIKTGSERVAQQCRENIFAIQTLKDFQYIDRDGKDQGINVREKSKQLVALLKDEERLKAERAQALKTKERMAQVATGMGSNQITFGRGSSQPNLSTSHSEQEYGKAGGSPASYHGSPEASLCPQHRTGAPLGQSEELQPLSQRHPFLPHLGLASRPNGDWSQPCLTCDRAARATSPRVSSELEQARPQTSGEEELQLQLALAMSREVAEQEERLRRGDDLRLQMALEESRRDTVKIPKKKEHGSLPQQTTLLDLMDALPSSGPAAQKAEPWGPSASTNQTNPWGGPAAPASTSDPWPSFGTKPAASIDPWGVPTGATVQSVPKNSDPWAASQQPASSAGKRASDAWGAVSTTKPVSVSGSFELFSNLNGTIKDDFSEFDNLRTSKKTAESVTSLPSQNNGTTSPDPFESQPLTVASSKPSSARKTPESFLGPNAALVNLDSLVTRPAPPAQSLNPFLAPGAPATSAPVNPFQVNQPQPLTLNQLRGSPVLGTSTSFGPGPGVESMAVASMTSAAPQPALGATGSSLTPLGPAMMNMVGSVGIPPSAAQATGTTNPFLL
inactive: [1] 0.054 | [2] -0.08 | [3] -0.001 | [4] -0.011 | [5] -0.059 | [6] -0.039 | [7] 0.003 | [8] -0.003 | [9] 0.007 | [10] -0.005

EIF2AK1 (UniProt Q9BQI3)
Sequence of UniProt Q9BQI3 (Q9BQI3 whole entry, looked up): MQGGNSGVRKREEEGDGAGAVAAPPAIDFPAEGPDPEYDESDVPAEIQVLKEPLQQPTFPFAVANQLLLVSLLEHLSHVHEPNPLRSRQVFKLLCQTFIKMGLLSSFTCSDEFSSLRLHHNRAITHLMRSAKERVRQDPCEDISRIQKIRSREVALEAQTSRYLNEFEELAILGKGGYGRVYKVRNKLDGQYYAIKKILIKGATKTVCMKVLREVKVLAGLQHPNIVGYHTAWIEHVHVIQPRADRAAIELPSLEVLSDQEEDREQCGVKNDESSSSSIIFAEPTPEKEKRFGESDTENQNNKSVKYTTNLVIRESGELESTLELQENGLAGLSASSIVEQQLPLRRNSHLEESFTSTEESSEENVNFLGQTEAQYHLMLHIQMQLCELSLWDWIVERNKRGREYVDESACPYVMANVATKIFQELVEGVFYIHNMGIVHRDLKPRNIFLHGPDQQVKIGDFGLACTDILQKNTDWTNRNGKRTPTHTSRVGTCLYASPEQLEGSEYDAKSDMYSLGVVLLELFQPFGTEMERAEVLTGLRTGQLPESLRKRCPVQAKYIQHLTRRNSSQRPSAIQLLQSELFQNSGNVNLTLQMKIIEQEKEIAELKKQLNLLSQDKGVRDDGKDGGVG
inactive: [1] -0.016 | [2] 0.087 | [3] 0.017 | [4] -0.02 | [5] 0.029 | [6] -0.027 | [7] -0.016 | [8] -0.02 | [9] -0.006 | [10] -0.01

EIF2AK2 (UniProt P19525)
inactive: [1] 0.02 | [2] 0.011 | [3] -0.055 | [4] -0.072 | [5] 0.003 | [6] 0.005 | [7] -0.039 | [8] -0.013 | [9] 0.016 | [10] -0.011

ENY2 (UniProt Q9NPA8)
Sequence of UniProt Q9NPA8 (Q9NPA8 whole entry, looked up): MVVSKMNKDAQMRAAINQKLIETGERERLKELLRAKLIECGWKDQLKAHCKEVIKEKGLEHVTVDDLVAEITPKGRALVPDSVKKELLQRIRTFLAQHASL
inactive: [1] 0.033 | [2] 0.03 | [3] -0.015 | [4] 0.002 | [5] -0.026 | [6] 0.043 | [7] 0.081 | [8] 0.104 | [9] -0.087 | [10] -0.019

FBXO9 (UniProt Q9UK97)
inactive: [1] -0.06 | [2] 0.126 | [3] 0.091 | [4] 0.013 | [5] 0.086 | [6] 0.01 | [7] -0.032 | [8] 0.019 | [9] -0.108 | [10] -0.005

GALNT2 (UniProt Q10471)
Sequence of UniProt Q10471 (Q10471 whole entry, looked up): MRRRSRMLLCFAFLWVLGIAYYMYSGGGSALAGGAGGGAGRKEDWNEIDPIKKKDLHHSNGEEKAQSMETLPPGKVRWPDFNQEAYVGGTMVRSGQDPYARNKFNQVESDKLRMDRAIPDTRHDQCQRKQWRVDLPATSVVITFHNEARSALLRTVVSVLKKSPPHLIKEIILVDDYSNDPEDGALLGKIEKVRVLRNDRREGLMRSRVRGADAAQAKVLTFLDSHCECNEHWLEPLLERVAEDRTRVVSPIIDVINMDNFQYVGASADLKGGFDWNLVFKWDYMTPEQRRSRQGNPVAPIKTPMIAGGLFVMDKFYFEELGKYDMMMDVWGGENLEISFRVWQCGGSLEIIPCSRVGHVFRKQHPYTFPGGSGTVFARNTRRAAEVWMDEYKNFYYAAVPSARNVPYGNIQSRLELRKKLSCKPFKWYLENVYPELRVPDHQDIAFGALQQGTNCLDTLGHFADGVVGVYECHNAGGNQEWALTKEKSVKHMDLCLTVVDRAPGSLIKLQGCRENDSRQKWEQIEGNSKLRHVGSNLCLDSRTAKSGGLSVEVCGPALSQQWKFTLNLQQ
inactive: [1] -0.028 | [2] 0.005 | [3] -0.098 | [4] 0.054 | [5] -0.004 | [6] -0.04 | [7] -0.056 | [8] -0.045 | [9] 0.002 | [10] -0.012

FIBP (UniProt O43427)
inactive: [1] -0.071 | [2] -0.027 | [3] 0.022 | [4] 0.067 | [5] 0.018 | [6] 0.041 | [7] 0.079 | [8] -0.064 | [9] 0.029 | [10] 0.006

DUS3L (UniProt Q96G46)
inactive: [1] -0.009 | [2] -0.001 | [3] 0.048 | [4] 0.059 | [5] 0.013 | [6] 0.032 | [7] -0.013 | [8] -0.012 | [9] -0.007 | [10] 0.017

GBF1 (UniProt Q92538)
inactive: [1] 0.044 | [2] 0.043 | [3] -0.036 | [4] -0.009 | [5] 0.002 | [6] -0.008 | [7] -0.012 | [8] -0.007 | [9] 0.023 | [10] 0.058

EIF2D (UniProt P41214)
inactive: [1] 0.048 | [2] 0.019 | [3] -0.017 | [4] 0.054 | [5] 0.001 | [6] 0.008 | [7] -0.016 | [8] 0.025 | [9] 0.021 | [10] -0.023

FIG4 (UniProt Q92562)
inactive: [1] 0.032 | [2] -0.032 | [3] -0.029 | [4] 0 | [5] 0.007 | [6] 0.064 | [7] 0.02 | [8] 0.061 | [9] -0.053 | [10] 0.003
